About 860 (78%) of roughly 1,100 compounds were called active. Inconclusive results (about 19%) are left out. Calls come from the whole dose curve; as a rule, active = well fitted activation curve with a large enough effect; inconclusive = small, poorly fitted or top-dose-only effect; inactive = flat fitted curve, though single readings scatter. The set was probably picked from earlier hits. The list shows a part of the results.
Potency is the fitted concentration of half-maximal effect.

A short description of the assay: qHTS of Nrf2 Activators: Hit Validation in Primary Assay. Note: nearly all actives have a fitted effect of over 70% in size. As to conditions: Nrf2/ARE reporter cell assay; Potency: activation; series mostly up to 46.1 µM. In outline: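 AREc32 cells stably carrying an ARE-driven firefly luciferase, plated overnight, then exposed 24 h at 37 °C to compounds at several concentrations. ARE activation read as luminescence with Steady-Glo after 30 min at room temperature.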
In general terms: Quantitative high-throughput screening tests each substance at several concentrations.
`O=C(/C=C\c1ccc2c(c1)OCO2)CC1(O)C(=O)Nc2ccccc21` (stereo not drawn): the Potency was 23.1 µM (active).
For `CCCN(C(=O)c1ccco1)c1nnc(-c2ccccc2C)s1` the value was 8.2 µM (active).
Under `Cn1c(NCC2CCCCC2)nc2cc(-c3ccsc3)sc2c1=O` stands 2.31 µM (active); under `O=[N+]([O-])c1cnccc1-n1nnc2ccccc21`, 18.4 µM (active).
Under `CC(/C=C/c1ccco1)=N\NC(=O)CNc1ccc2ccccc2c1` stands 16.4 µM (active).
On to `CC(=O)Nc1ccc(N=Nc2ccccc2)cc1[N+](=O)[O-]`, for which the Potency was 3.66 µM (active).
For `NS(=O)(=O)c1ccc(Sc2nc3ccccc3s2)c([N+](=O)[O-])c1` the value was 16.4 µM (active); for `COC(=O)c1ccccc1NC(=O)COc1ccccc1[N+](=O)[O-]`, 2.59 µM (active); for `O=c1nc2c(-c3ccccc3F)n[nH]n2c2ccccc12`, 2.59 µM (active).
For `CCNc1nc(NCC)nc(N(C)/N=C/c2ccco2)n1` the value was 2.59 µM (active); for `Cc1cccc(N=C/C(C(=O)C(F)(F)F)=C(\O)c2ccco2)c1`, 20.6 µM (active); for `COc1ccc(S(=O)(=O)NCCc2csc3nc(-c4ccc(Cl)cc4)nn23)cc1C`, 5.17 µM (active).
For `COc1ccc(S(=O)(=O)N2CCN(C(=O)c3ccc([N+](=O)[O-])o3)CC2)cc1` the value was 5.8 µM (active); for `CSc1nc2sc3c(c2c(=O)n1C)CCC(C)C3` (stereo not drawn), 18.4 µM (active); for `Cc1cc(CNC(=O)c2cccc([N+](=O)[O-])c2)c2ccccc2n1`, “inactive”.
On to `O=C(Nc1cc(-c2nc3ncccc3o2)ccc1Cl)c1ccco1`, for which the Potency was 3.66 µM (active).
Under `O=C(Nc1cccn2ncnc12)c1cccc(C(F)(F)F)c1` stands 18.4 µM (active).
For `COc1ccccc1NC(=O)c1ccc(Cl)c(S(=O)(=O)NCc2ccco2)c1` the value was 10.3 µM (active).
For `Clc1nc(-c2ccccc2)cc(-c2ccccc2)n1` the value was 4.11 µM (active); for `CC1Oc2ccccc2OC1C(=O)Nc1ccccn1` (stereo not drawn), 2.91 µM (active); for `O=C(Nc1ncc2c(n1)CC(c1ccco1)CC2=O)c1ccc(Cl)cc1` (stereo not drawn), 9.2 µM (active).
Turning to `CCn1c(=NC(=O)c2ccco2)sc2cccc(F)c21`, the Potency is 1.3 µM (active).
Under `c1ccc(-c2nnc(-c3ccccc3)o2)cc1` stands 6.51 µM (active); under `NC(=O)c1ccsc1NC(=O)COC(=O)[C@@H]1CCCN1C(=O)c1cccs1`, 6.51 µM (active).
Under `O=C(c1ccco1)c1cc2c(ccc3ccccc32)oc1=O` stands 9.2 µM (active).
Under `Cc1ccc(C(=O)OCc2c(C)noc2C)cc1NC(=O)c1ccco1` stands 4.11 µM (active); under `Nc1nonc1N/N=C/c1c(O)ccc2ccccc12`, 6.51 µM (active).
With `Cc1ccc2c(N)c(C(=O)c3ccccc3)sc2n1`, the Potency was 14.6 µM (active).
